Hits are enriched below; roughly 17% of the tested compounds scored in any of these assays.
ATXN2 expr inh: ATXN2 expression inhibition. AID 1745845. HEK-293 ATXN2-luciferase reporter, luminescence, 24 h. Potency, µM (highest dose often 57 µM), most hits filed as inhibitors. actives 0.72% (n = 360,000); further: nearly all actives have a fitted effect of over 55% in size
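ATXN2-luciferase reporter cells (luciferase flanked by upstream and downstream ATXN2 gene portions) were treated 24 h at 37 °C with compounds at up to 57 uM. SteadyGlo luminescence gave expression; GF-AFC fluorescence gave viability.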
DT40 TDP1 no CPT: qHTS for Inhibitors of human tyrosyl-DNA phosphodiesterase 1 (TDP1): qHTS in cells in absence of CPT; DT40 Tdp1-/- hTDP1 cells, no CPT, ATP luminescence, 48 h; Potency, µM (doses to about 46.2 µM), actives largely listed as inhibitors; actives 15% (n = 420,000); AID 686978, 2013; further: nearly all actives have a fitted effect of over 55% in size
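Seeded 400 DT40-hTDP1 cells/well (vehicle DMSO, no 20 nM CPT); pinned compounds; ≥48 hr at 37 °C; CellTiter-Glo luminescence as viability measure.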
TDP1 cell CPT: DT40-hTDP1 cell growth loss with CPT | chicken DT40 Tdp1-/-;hTDP1 cells + 20 nM CPT, ATP luminescence, 48 h | Potency, µM (top dose mostly 46.2 µM), most hits filed as inhibitors | actives 12% (n = 420,000) | AID 686979; further: nearly all actives have a fitted effect of over 55% in size
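Chicken DT40 Tdp1-/- cells stably complemented with human TDP1 were seeded at 400 cells/well in medium containing 20 nM camptothecin, exposed to pin-transferred compounds, and grown at 37 °C for at least 48 hr. Viability was read as ATP luminescence.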
ATXN viability: cell viability loss in ATXN counter-screen; S2 cells (HEK-293 line with an ATXN2-luciferase reporter) viability, CellTiter-Fluor protease fluorescence, 24 h; Potency, µM (highest dose often 56.7 µM), hits mostly cytotoxic; actives 0.49% (n = 400,000); AID 651635; further: nearly all actives have a fitted effect of over 40% in size
HepG2 viability: kills HepG2 cells in TGF-b inhibitor counter-screen; HepG2 CAGA-GFP viability, ATP luminescence, 18 h; Potency, µM (doses to about 46.1 µM), actives largely listed as cytotoxic; actives 0.76% (n = 410,000); AID 588856
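HepG2 CAGA-GFP cells (1000/well, DMEM with 1% FBS) received compound, then TGF-beta at 500 pg/mL final, and were incubated 18 hours at 37 degrees C. Viability was read by CellTiter-Glo luminescence. Media-only wells were set as complete cell-killing and DMSO as no toxicity.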
TGFb inhibitor: blocks TGF-b signaling. HepG2 CAGA-GFP TGF-b/SMAD3 reporter, GFP fluorescence, 18 h; TGF-beta stimulated, 500 pg/mL final. Potency, µM (top dose mostly 46.1 µM), actives largely listed as inhibitors. actives 1.2% (n = 410,000). AID 588855; further: nearly all actives have a fitted effect of over 65% in size
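Per well, imaged GFP fluorescence of HEPG2 CAGA-GFP cells gives the signal; cells get compound, then TGF-beta (500 pg/mL final), 18 h at 37 degrees C; %Activity versus -TGF-beta and +DMSO controls.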
Hits are given with their value; . = inactive; ? = inconclusive; / = no result shown; [ ] = dose if it differs, or a comment. The call rests on the fitted dose curve; in most records, active means well fitted curve in the direction sought with a large enough effect; inconclusive means small, poorly fitted or top-dose-only effect, or another doubt; inactive means no such curve, though single readings can be large; an effect the other way counts as inactive or inconclusive.

SMILES | ATXN2 expr inh | DT40 TDP1 no CPT | TDP1 cell CPT | ATXN viability | HepG2 viability | TGFb inhibitor
CCCNC(=O)c1ccc(N2CCC3(CC2)CC(c2ccccc2)=NO3)c(NC(=O)c2ccc(Br)cc2)c1 | . | . | ? | . | . | .
COc1ccc(NC(=O)CSC(C)c2nc3ccccc3c(=O)[nH]2)cc1 (stereo unspecified) | . | . | . | ? | . | .
Cc1ccccc1C(=O)N1c2ccccc2OCC1C(C)(C)C (stereo unspecified) | / | 20.6µM | ? | . | . | .
CC(C)(C)OC(=O)N1CCC(c2c(C(=O)N3CCN(C(=O)c4ccco4)CC3)cnn2-c2cccc(F)c2)CC1 | / | ? | ? | / | . | .
CCOc1ccc(NS(=O)(=O)c2ccc(C)c(C(=O)NCCCn3ccnc3)c2)cc1 | . | . | . | . | . | .
COc1ccc(-c2sc3ccc(N4CCOCC4)cc3c2C#CC2(O)CCCCC2)cc1 | . | ? | ? | ? | . | ?
COC(=O)[C@]1(Cc2ccccc2)N[C@H](CN(C)C(=O)c2ccc(C)cc2)[C@@H]2C(=O)N(C)C(=O)[C@@H]21 | . | ? | . | ? | . | .
COc1ccc(C(C)(NC(C)=O)c2nc(-c3cc(F)cc(F)c3)cs2)cc1 (stereo unspecified) | ? | 21µM | 16µM | . | . | ?
O=C(c1cnccn1)N1CCC2(CC1)CN(Cc1cc(C(F)(F)F)cc(C(F)(F)F)c1)C2 | / | . | . | / | / | /
Cc1cc(N2CCC(C)CC2)nc2ccc(NC(=O)CCC(=O)N3CCN(c4ccccc4F)CC3)cc12 | . | 14.6µM | 18.4µM | ? | . | ?
CCN1C(C(=O)c2ccccc2)=C(OC(=O)c2ccc(Cl)cc2)c2ccccc2S1(=O)=O | / | 23µM | ? | / | . | 11µM
COc1ccc(C2CC(=O)Nc3c2c(C)nn3-c2nc(C)cc(C)n2)c(OC)c1OC (stereo unspecified) | . | . | . | . | . | .
O=C1CCC[C@@H]2Cc3nc4ccc(O)cc4cc3[C@@H]3CCN1[C@H]23 | . | . | . | . | . | .
CCNC(=S)N/N=C(\C)c1cccc(C(F)(F)F)c1 | . | ? | ? | . | . | .
O=C(NCCCN1CCOCC1)c1cc2nc(-c3ccco3)cc(C(F)(F)F)n2n1 | . | . | . | / | . | .
COCc1cc(C)nc(NC2CC(C)(C)NC(C)(C)C2)c1C#N | . | . | . | . | . | .
Cc1ccc(NC(=O)CC(C)S(=O)(=O)c2ccc3c(c2)NC(=O)CO3)cc1C (stereo unspecified) | . | ? | ? | . | . | .
Cc1ccc(-c2nn(-c3ccccc3)cc2C(=O)OCC(=O)Nc2ncc(Cl)cc2Cl)cc1 | . | ? | ? | . | . | .
COc1ccc(NC(=O)N(CCC(C)C)C(C)c2cccs2)c(OC)c1 (stereo unspecified) | / | 18µM | ? | / | . | .
OC[C@@H]1CN(Cc2ccc(Cl)cc2)C[C@H](n2cnc3c(NCc4ccc(F)cc4)ncnc32)O1 | ? | 18µM | 18µM | ? | . | ?
O=c1cnc2cncnc2n1Cc1ccc(F)cc1 | / | 4.11µM | 4.11µM | / | / | /
Cc1cccc2nc(C(=O)Nc3cc(Cl)ccc3-n3cncn3)cn12 | / | . | . | . | . | .
COc1ccc2[nH]cc(CCN=C(NC(=O)c3ccccc3F)Nc3nc(C)cc(C)n3)c2c1 | . | / | / | . | . | .
CCCCOC(=O)c1ccc(N=Nc2c(C)c(C#N)c(O)[nH]c2=O)cc1 | / | 23µM | ? | . | . | .
Cc1cc(C(=O)Cn2cnc3ccc(Cl)cc3c2=O)c(C)n1C1CC1 | . | . | . | . | . | .
COc1ccc(-n2nnnc2S(=O)(=O)Cc2ccc(C(=O)O)cc2)cc1 | ? | 16.4µM | 14.6µM | ? | . | .
Cn1nnnc1Sc1ncnc2scc(-c3ccc4c(c3)OCO4)c12 | ? | / | / | ? | . | ?
CS(=O)(=O)N1CCCc2cc(C(=O)Nc3cccc(C(F)(F)F)c3)ccc21 | / | 18µM | ? | / | . | .
CC(NC(=O)COC(=O)CN1C(=O)c2ccccc2C1=O)c1ccccc1 (stereo unspecified) | . | . | . | . | . | .

Bioassay records: PubChem BioAssay, National Center for Advancing Translational Sciences (NCATS)
